Some test systems named below: SK-MEL-2 melanoma; EKVX NSCLC; SN12C renal; UO-31 renal; TK-10 renal; ACHN renal; CAKI-1 renal; A498 renal; SR leukemia; RPMI-8226 leukemia; OVCAR-8 ovarian; OVCAR-5 ovarian; OVCAR-4 ovarian; SK-OV-3 ovarian; IGROV1 ovarian; OVCAR-3 ovarian; HS 578T breast; NCI/ADR-RES ovarian; MOLT-4 leukemia.
What all share (test): NCI-60 one-dose screen, 48 h (100 = growth as untreated, 0 = no growth, -100 = all killed)
Holding throughout (details): 10 µM unless noted

Nine compounds from PubChem BioAssay (NCI) can be followed below.

Molecules are shown by their SMILES. This is part of a sample that, as a whole, favours compounds with a hit. Of some 83,000 tested, about 20% had one in any assay.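 Interpretation: 100, growth as untreated; towards 0, rising growth inhibition; 0, no net growth; 0 to -100, cell death. Compounds scoring below 10 were considered active.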 A number with no mark means an inactive call. The source made the active and inactive calls.

As for `CN(C)c1ccc(/C=C/C(=O)c2cccc(Nc3nc(Nc4ccccc4)nc(Nc4ccccc4)n3)c2)cc1`, the growth with SK-MEL-2 melanoma is 62.1%; in the assay with EKVX NSCLC, 77.8%; in the assay on SN12C renal, 91.6%; with UO-31 renal it was 73.5%; in the assay on TK-10 renal it was 90.9%; in the assay on ACHN renal, 90.6%. For the same compound, the growth is 91.6% with CAKI-1 renal; 76.8% in the assay on A498 renal; 77.4% with SR leukemia; 53.4% with RPMI-8226 leukemia; 81.2% with OVCAR-8 ovarian; 93.9% in the assay with OVCAR-5 ovarian. For the same compound, the growth is 30.7% in the assay on OVCAR-4 ovarian; 93.2% with SK-OV-3 ovarian; 69% in the assay on IGROV1 ovarian; 102% with OVCAR-3 ovarian; 78.9% in the assay with HS 578T breast; 76.4% in the assay on NCI/ADR-RES ovarian.

As for `Cc1ccc(Nc2nc(N)nc(CSCC(=O)NN)n2)cc1`, the growth is 109% in the assay with SK-MEL-2 melanoma; 102% with EKVX NSCLC; 94.6% in the assay on SN12C renal; 88.2% in the assay with UO-31 renal; 115% with TK-10 renal; 101% in the assay with ACHN renal. Moreover, the growth in the assay on CAKI-1 renal is 89.8%; with A498 renal it was 77.7%; in the assay on SR leukemia, 87%; in the assay with RPMI-8226 leukemia, 101%; with OVCAR-8 ovarian, 103%; with OVCAR-5 ovarian it was 103%. The growth in the assay with OVCAR-4 ovarian is 93.7%; in the assay with SK-OV-3 ovarian, 101%; with IGROV1 ovarian, 99.5%; in the assay with OVCAR-3 ovarian it was 105%; in the assay on HS 578T breast, 90.9%; with NCI/ADR-RES ovarian, 104%.

`COc1ccc2oc3c(C)c4c(c(C)c3c2c1)C(=O)N(Cc1ccccc1)C4=O`: the growth with SK-MEL-2 melanoma was 105%; in the assay on EKVX NSCLC it was 92.9%; in the assay with SN12C renal it was 89.8%; in the assay with UO-31 renal, 80.7%; in the assay on TK-10 renal, 120%; in the assay with ACHN renal it was 88.3%. The growth is 81.1% with CAKI-1 renal; 109% in the assay on A498 renal; 106% with MOLT-4 leukemia; 100% with RPMI-8226 leukemia; 91.2% in the assay with OVCAR-8 ovarian; 90.7% with OVCAR-4 ovarian. Further, the growth in the assay on SK-OV-3 ovarian is 103%; with IGROV1 ovarian, 94.6%; in the assay with OVCAR-3 ovarian, 89.3%; in the assay on HS 578T breast it was 85.5%; in the assay with NCI/ADR-RES ovarian, 95.3%.

For `COc1ccc(NC(=O)c2nc(-c3cc(OC)c(OC)c(OC)c3)n(-c3cccc4ccccc34)n2)cc1OC`, the growth was 43.7% in the assay on SK-MEL-2 melanoma; 44.6% in the assay with EKVX NSCLC; 52.9% in the assay with SN12C renal; 6.34% (active) in the assay with UO-31 renal; 44.8% with TK-10 renal; 30.6% with ACHN renal. Further, the growth with CAKI-1 renal was 20.1%; in the assay with A498 renal it was 42.6%; in the assay with SR leukemia, 33.1%; in the assay on RPMI-8226 leukemia it was 11.6%; with OVCAR-8 ovarian, 52.5%; with OVCAR-5 ovarian it was 56.1%. Also, the growth was 45.5% with OVCAR-4 ovarian; 38.3% in the assay with SK-OV-3 ovarian; 22.9% in the assay on IGROV1 ovarian; 27.7% in the assay with OVCAR-3 ovarian; 23.4% in the assay on HS 578T breast; 35.2% in the assay with NCI/ADR-RES ovarian.

With `CCN(CC)CCN1CC(O)=C(c2nc(-c3ccc(Cl)cc3)cs2)C1=N`, the growth with SK-MEL-2 melanoma was 100%; in the assay with EKVX NSCLC, 82.8%; in the assay with SN12C renal, 64.5%; in the assay on UO-31 renal, -24.7% (active); with TK-10 renal it was 89.2%; in the assay on ACHN renal, 42.5%. Also, the growth in the assay with CAKI-1 renal was 43.2%; in the assay with A498 renal, 56.5%; with SR leukemia it was -4.58% (active); with RPMI-8226 leukemia, 13.6%; in the assay on OVCAR-8 ovarian it was 44.6%; in the assay with OVCAR-5 ovarian, 66.4%. Moreover, the growth is 84.6% in the assay on OVCAR-4 ovarian; 101% in the assay with SK-OV-3 ovarian; 40.8% with IGROV1 ovarian; 80.5% with OVCAR-3 ovarian; 47.2% in the assay with HS 578T breast; 69.4% in the assay with NCI/ADR-RES ovarian.

Regarding `CCCCCS(=O)(=O)Nc1ccc(C(=O)O)cc1`, the growth in the assay on SK-MEL-2 melanoma is 93%; in the assay with EKVX NSCLC, 100%; with SN12C renal it was 101%; in the assay on UO-31 renal, 97.9%; in the assay with TK-10 renal, 92.1%; in the assay with ACHN renal, 104%. Further, the growth in the assay on CAKI-1 renal is 102%; in the assay on A498 renal, 104%; in the assay with SR leukemia, 95.7%; in the assay with OVCAR-8 ovarian, 106%; with OVCAR-5 ovarian, 111%; with OVCAR-4 ovarian it was 103%. Also, the growth was 99.2% in the assay on SK-OV-3 ovarian, 101% in the assay on IGROV1 ovarian, 110% in the assay with HS 578T breast and 102% in the assay on NCI/ADR-RES ovarian.

`COc1ccc(C(=O)/C=C/c2c(C(F)(F)F)nc3sccn23)cc1OC`: the growth was 80.4% in the assay with SK-MEL-2 melanoma; 37.1% with EKVX NSCLC; 29% with SN12C renal; 61.1% in the assay on UO-31 renal; 58.1% in the assay on TK-10 renal; 26.5% in the assay on ACHN renal. Moreover, the growth is 2.75% (active) in the assay with CAKI-1 renal; 94.7% in the assay with A498 renal; -16.6% (active) in the assay on MOLT-4 leukemia; 18.6% in the assay on OVCAR-8 ovarian; 44.6% with OVCAR-5 ovarian; 25.5% in the assay on OVCAR-4 ovarian. Moreover, the growth in the assay with SK-OV-3 ovarian is 9.87% (active); in the assay on IGROV1 ovarian, 81.9%; in the assay on OVCAR-3 ovarian, -33.9% (active); with HS 578T breast, -5.99% (active); in the assay on NCI/ADR-RES ovarian, 4.94% (active).

For `Cc1ccc2[nH]c(=O)c3c(c2c1)OC(N)=C(C#N)C31c2cc(Br)ccc2-c2ccc(Br)cc21`, the growth in the assay on SK-MEL-2 melanoma was 77.1%; in the assay on EKVX NSCLC, 60.3%; in the assay with SN12C renal, 82.7%; in the assay with UO-31 renal, 58.3%; in the assay with TK-10 renal, 84.2%; in the assay with ACHN renal it was 62.3%. Besides, the growth is 49.1% in the assay on CAKI-1 renal; 79.7% in the assay on A498 renal; 72.2% in the assay with SR leukemia; 3.77% (active) with RPMI-8226 leukemia; 61.1% with OVCAR-5 ovarian; 21% in the assay on OVCAR-4 ovarian. In addition, the growth in the assay on SK-OV-3 ovarian is 91.8%; in the assay with IGROV1 ovarian it was 40.1%; in the assay on OVCAR-3 ovarian, 58.9%; in the assay with HS 578T breast, 70.8%; in the assay with NCI/ADR-RES ovarian it was 82.3%.

With `Cc1cccc(Cc2cnc(NC(=O)c3ccc4nnsc4c3)s2)c1`, the growth was 82.7% in the assay with SK-MEL-2 melanoma; 87.4% in the assay on EKVX NSCLC; 92.9% with SN12C renal; 78.5% with UO-31 renal; 80.9% with TK-10 renal; 70.3% in the assay on ACHN renal. Besides, the growth in the assay on CAKI-1 renal was 60.2%; in the assay on A498 renal, 106%; with SR leukemia, 95.2%; with RPMI-8226 leukemia it was 76.4%; in the assay with OVCAR-8 ovarian, 96.5%; with OVCAR-5 ovarian it was 84.4%. For the same compound, the growth in the assay with OVCAR-4 ovarian is 98.3%; in the assay with SK-OV-3 ovarian, 91.8%; in the assay on IGROV1 ovarian, 97.9%; with OVCAR-3 ovarian it was 104%; in the assay with HS 578T breast, 109%; with NCI/ADR-RES ovarian it was 90%.
